VP16 counter: Gal4-VP16 reporter inhibition counter-screen. Drosophila S2 Gal4-VP16 UAS-luciferase, luminescence, 20 h. actives 3.5% (n = 310,000). AID 2546. Potency, µM (titrated, usually from 53.6 µM), for the others: at the highest dose activity, negative = inhibition, hits mostly inhibitors;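 note: Gal4-VP16 expression switched on by copper sulfate through the metallothionein promoter; potency is the fitted concentration of half-maximal effect; nearly all actives have a fitted effect of over 50% in size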
DT40 TDP1 no CPT: qHTS for Inhibitors of human tyrosyl-DNA phosphodiesterase 1 (TDP1): qHTS in cells in absence of CPT | Potency, µM (doses to about 46.2 µM), without a hit: at the top dose activity change, negative = growth inhibition, hits mostly inhibitors | DT40 Tdp1-/- hTDP1 cells, no CPT, ATP luminescence, 48 h | actives 15% (n = 420,000); note: potency is the fitted concentration of half-maximal effect; nearly all actives have a fitted effect of over 55% in size
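DT40 Tdp1-/-;hTDP1 cells, no CPT (DMSO vehicle only), 400 cells/well; compounds pin-transferred; ≥48 hr, 37 °C; CellTiter-Glo 30 min RT dark, luminescence read.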
RORg inh: ROR gamma (mouse) transcription inhibition; Drosophila S2 Gal4-RORgamma UAS-luciferase reporter, 20 h; P51450; Potency, µM (top dose mostly 53.6 µM), without a hit: top-dose activity change, negative = inhibition, most hits filed as inhibitors; actives 5.4% (n = 310,000); note: potency is the fitted concentration of half-maximal effect; nearly all actives have a fitted effect of over 60% in size
Target sequence (P51450 whole entry, looked up, the tested form may be a part): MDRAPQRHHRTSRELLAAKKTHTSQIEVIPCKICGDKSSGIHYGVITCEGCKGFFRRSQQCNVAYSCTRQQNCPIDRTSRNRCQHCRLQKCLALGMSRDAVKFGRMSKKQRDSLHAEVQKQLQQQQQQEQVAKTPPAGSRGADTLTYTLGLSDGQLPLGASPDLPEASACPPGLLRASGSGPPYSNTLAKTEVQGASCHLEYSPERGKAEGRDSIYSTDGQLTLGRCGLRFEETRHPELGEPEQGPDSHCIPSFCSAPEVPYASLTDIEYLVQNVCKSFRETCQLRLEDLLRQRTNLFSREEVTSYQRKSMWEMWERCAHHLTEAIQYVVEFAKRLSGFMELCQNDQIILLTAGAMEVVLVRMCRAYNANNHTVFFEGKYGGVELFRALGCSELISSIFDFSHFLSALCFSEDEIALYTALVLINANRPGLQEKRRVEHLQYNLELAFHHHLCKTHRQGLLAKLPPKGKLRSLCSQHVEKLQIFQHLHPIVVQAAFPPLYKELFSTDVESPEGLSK
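Schneider cells (Drosophila), stable Gal4 DBD–ROR gamma + UAS-luc; 1 hr cmpd preincubation; Cu2+ induction 700 uM final; 20 hr ambient; luminescence.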
LDHA inh: blocks human lactate dehydrogenase A; P00338; purified LDHA, NADH/diaphorase-resazurin fluorescence; active compounds read low; activity change, % (values are at about 110 or 230 µM); actives 0.15% (n = 480,000); in the data active = activity change below about -30%; inconclusive = mostly about -25% to -30%;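 note: plate controls were DMSO wells for no effect and wells without enzyme for full effect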
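Resorufin fluorescence (ex540/em590), read at 0 and 20 min after diaphorase/resazurin addition, reports the NADH left after a 5 min room-temperature reaction of 2 nM human LDH5 with 0.06 mM NADH and 0.2 mM pyruvate.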
DT40 TDP1 CPT: DT40-hTDP1 cell growth loss with CPT; chicken DT40 Tdp1-/-;hTDP1 cells + 20 nM CPT, ATP luminescence, 48 h; Potency, µM (highest dose often 46.2 µM), without a hit: at the top dose activity change, negative = growth inhibition, most hits filed as inhibitors; actives 12% (n = 420,000); AID 686979; note: potency is the fitted concentration of half-maximal effect; nearly all actives have a fitted effect of over 55% in size
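Cell growth measured by CellTiter-Glo luminescence after a minimum 48 h, 37 C compound exposure with 20 nM CPT in Tdp1-knockout DT40 cells stably expressing hTDP1, seeded 400/well; qHTS titration format.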
IL-1B inflam inh: inflammasome signaling inhibition, IL-1 beta readout; THP-1 LPS/ATP IL-1B secretion, AlphaLISA, 16 h; active compounds read low; activity change, % at 57.5 µM; actives 4.7% (n = 360,000); in the data active = activity change below about -50%; inconclusive = mostly about -30% to -49%
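THP-1 cells pretreated 1 hr with compounds (up to 57.5 uM final), then stimulated with LPS (250 ng/mL final) plus ATP (1.25 mM final); secreted IL-1B measured by AlphaLISA after 16 hr, decreased signal indicating inhibition.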
* = called active by the depositor; [ ] = remark or other dose. An excerpt weighted towards active compounds, which were near 18% of everything screened. Unless noted, calls come from the whole dose curve; as a rule, active = well fitted curve in the direction sought with a large enough effect; inconclusive = small, poorly fitted or top-dose-only effect, or another doubt; inactive = no such curve, though single readings can be large; an effect the other way counts as inactive or inconclusive. Unless noted, % is set by controls: 0 for no effect and ±100 for the full control effect.

CCOc1ccc2c(=O)c(Oc3ccccc3)c(C(F)(F)F)oc2c1 was read as LDHA inh -8.
Screening Clc1cccc(N/N=C(\Cc2nc3ccccc3[nH]2)c2ccccc2)c1 returned VP16 counter -89%, DT40 TDP1 no CPT inconclusive, RORg inh 18µM*, LDHA inh -4, DT40 TDP1 CPT inconclusive and IL-1B inflam inh -104*.
CCOc1ccc2cc(C(=O)N3CCC(N4CCCCC4)CC3)[nH]c2c1 was read as LDHA inh -1.
`COc1ccc(CCNC(=O)c2c[nH]c3ccc(F)cc3c2=O)cc1OC` gave VP16 counter -1%, DT40 TDP1 no CPT 13µM*, RORg inh 3%[1.91 µM], LDHA inh 0, DT40 TDP1 CPT inconclusive and IL-1B inflam inh 0.
CC(CNC(=S)Nc1cc(F)cc(F)c1)CSc1ccc(Cl)cc1 (configuration not stated) was read as VP16 counter inconclusive, DT40 TDP1 no CPT 26µM*, RORg inh 8.9µM*, LDHA inh -5, DT40 TDP1 CPT inconclusive and IL-1B inflam inh -97*.
`Cn1c(SCc2ccccc2Br)nc2ccccc2c1=O` gave VP16 counter -8%, DT40 TDP1 no CPT inconclusive, RORg inh 5%, LDHA inh -5, DT40 TDP1 CPT inconclusive and IL-1B inflam inh 58.
Screening CCOC(=O)C(C)(C)N(Cc1cccc(C)c1)S(=O)(=O)c1ccc(Cl)c([N+](=O)[O-])c1 returned VP16 counter inconclusive, DT40 TDP1 no CPT 15µM*, RORg inh -19%, LDHA inh 10, DT40 TDP1 CPT 23µM* and IL-1B inflam inh inconclusive.
O=C(Nc1nc(-c2ccccc2)cs1)c1ccco1 was read as VP16 counter -2%, DT40 TDP1 no CPT inconclusive, RORg inh 26%, LDHA inh -2, DT40 TDP1 CPT inconclusive and IL-1B inflam inh -59*.
For COc1cc2c(cc1OC)-c1c(OC)c(OC)cc3ccnc(c13)C2=O the results were VP16 counter -9%, DT40 TDP1 no CPT 4.1µM*, RORg inh -31%, LDHA inh 2, DT40 TDP1 CPT 4.1µM* and IL-1B inflam inh inconclusive.
Screening COc1ccc(Cl)cc1NC(=O)CN(C)C(=O)c1sccc1-c1ccccc1 returned DT40 TDP1 no CPT inconclusive, LDHA inh -1, DT40 TDP1 CPT inconclusive and IL-1B inflam inh 14.
Screening CCN(CC)S(=O)(=O)c1ccc2oc(C(=O)Nc3ccc(OC)cc3OC)c(C)c2c1 returned VP16 counter -18%, DT40 TDP1 no CPT 12µM*, RORg inh 7%, LDHA inh -1, DT40 TDP1 CPT 18µM* and IL-1B inflam inh 6.
For O=C(NCCN1CCC(n2c(=O)[nH]c3ccccc32)CC1)c1ccc(Cl)cc1 the results were DT40 TDP1 no CPT 9.2µM*, LDHA inh -2, DT40 TDP1 CPT 3.7µM* and IL-1B inflam inh -11.
O=C(OCc1nc2ccccc2o1)c1cccc(F)c1 was read as LDHA inh 2.
Screening CC(C)(C)OC(=O)N1CCC(c2c(C(=O)N3CCN(c4ccccn4)CC3)cnn2-c2ccccc2Cl)CC1 returned DT40 TDP1 no CPT 18µM*, LDHA inh 1 and DT40 TDP1 CPT inconclusive.
For CCn1c(-n2nc(C)c(C)c2C)nc2c1c(=O)n(Cc1ccccc1)c(=O)n2C the results were LDHA inh -2.
